Source: PubChem BioAssay (Tox21)
Several values for one entry are separate records, joined by “and”; a condition that tells them apart may be missing. Equal values may be shown once. Inconclusive results are not listed. Entries that show only a call come without a potency. Where a structure was tested more than once in an assay, its records may differ in their call. Activity calls are given as the source filed them. Unless noted, the call rests on the fitted dose curve.

Columns and labels:
[1] = Nuclear factor erythroid 2-related factor 2/antioxidant responsive element (Nrf2/ARE) small molecule agonists: luciferase reporter gene qHTS assay in human keratinocytes (AID 1919969); further: nearly all actives have a fitted effect of over 35% in size; further: potency means the concentration at half of the fitted maximal effect
[2] = molecular target: Gonadotropin-releasing hormone receptor (Homo sapiens) (UniProt P30968); experiment: Human gonadotropin-releasing hormone receptor (GnRHR) small molecule agonists, calcium flux assay in GnRHR-HEK293 cells (AID 1920063); further: nearly all actives have a fitted effect of over 35% in size
Chain of Gonadotropin-releasing hormone receptor (Homo sapiens) (P30968 whole entry, looked up): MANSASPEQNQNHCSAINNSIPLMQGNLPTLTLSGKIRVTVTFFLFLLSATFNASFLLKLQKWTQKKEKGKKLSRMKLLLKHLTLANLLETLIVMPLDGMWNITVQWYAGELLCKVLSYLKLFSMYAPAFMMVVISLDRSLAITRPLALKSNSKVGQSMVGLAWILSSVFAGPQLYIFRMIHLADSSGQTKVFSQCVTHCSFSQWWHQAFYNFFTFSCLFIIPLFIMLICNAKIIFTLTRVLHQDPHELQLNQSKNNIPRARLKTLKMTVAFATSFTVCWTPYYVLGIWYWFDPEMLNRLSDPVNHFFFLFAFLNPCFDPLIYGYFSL
Method in brief: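 Stable human GnRHR HEK293 line. 18 h plating, then calcium dye for 1 h at 37 C. Agonist-mode compound addition from DMSO stocks; fluorescence monitored 3 min.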

[3] = molecular target: KiSS-1 receptor (Homo sapiens) (UniProt Q969F8); experiment: Human kisspeptin (KISS1R) small molecule agonists, calcium flux assay in KISS1R-HEK293 cells (AID 1920064; active means well fitted activation curve with a large enough effect in the repeat runs)
Chain of KiSS-1 receptor (Homo sapiens) (Q969F8 whole entry, looked up): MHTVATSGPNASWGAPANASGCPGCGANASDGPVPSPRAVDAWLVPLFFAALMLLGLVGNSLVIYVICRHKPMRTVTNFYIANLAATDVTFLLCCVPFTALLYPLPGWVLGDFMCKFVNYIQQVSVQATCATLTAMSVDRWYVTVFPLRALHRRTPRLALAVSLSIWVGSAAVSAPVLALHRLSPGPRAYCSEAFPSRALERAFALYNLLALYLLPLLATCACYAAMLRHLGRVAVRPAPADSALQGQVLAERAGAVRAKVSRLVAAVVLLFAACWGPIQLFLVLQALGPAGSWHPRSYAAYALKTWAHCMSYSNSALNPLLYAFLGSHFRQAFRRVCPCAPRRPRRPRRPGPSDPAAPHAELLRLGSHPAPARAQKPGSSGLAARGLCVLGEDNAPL
Method in brief: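 After overnight (18 h) culture at 37 C/5% CO2, human KISS1R-HEK293 cells received calcium dye for 1 h, then test compound; emission at 540 nm (excitation 480 nm) was tracked for 3 min.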

[4] = G protein-coupled receptor (GPCR) small molecule agonists, calcium flux assay: HEK293 wild type cell line counter screen (AID 1920065)
Method in brief: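 Following 18 h incubation at 37 C/5% CO2, plates got calcium dye for 1 h; compounds, ATP or DMSO were then pinned in and fluorescence followed kinetically (480/540 nm).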

[5] = p53 small molecule agonists, cell-based qHTS assay with human liver microsomes (AID 1963577);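 further: p53 response element beta-lactamase reporter cells with liver microsomes plus NADPH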
Method in brief: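 Steps: plate p53RE-bla cells, incubate 5 h at 37 C; add compound in DMSO; add microsomes (0.5 mg/mL final) and NADPH (0.5 mg/mL final); incubate 16 h at 37 C; add LiveBLAzer, 2 h RT; read fluorescence.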

[6] = p53 small molecule agonists, cell-based qHTS assay with human liver microsomes: qHTS cell viability counter screen (AID 1963579); further: nearly all actives have a fitted effect of over 45% in size
Method in brief: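 After the 460/530 nm beta-lactamase read, CellTiter-Glo was added to the same wells and luminescence measured after 30 min at room temperature, giving viability of p53RE-bla cells treated 16 h with compounds plus microsomes and NADPH.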

[7] = p53 small molecule agonists, cell-based qHTS assay (AID 1963582; active means well fitted activation curve with a large enough effect in the signal ratio in the repeat runs, not every such curve was filed as active; the % refers to the signal ratio)
Method in brief: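 Measured: fluorescence from cleaved LiveBLAzer substrate. System: p53RE-bla cells, 16 h compound treatment at 37 C, 2 h substrate step at room temperature.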

[8] = molecular target: 5-hydroxytryptamine receptor 2A (Homo sapiens) (UniProt P28223); experiment: 5-hydroxytryptamine receptor 2A (HTR2A) small molecule antagonists, cell-based qHTS assay (AID 1963586); further: nearly all actives have a fitted effect of over 45% in size
Chain of 5-hydroxytryptamine receptor 2A (Homo sapiens) (P28223 whole entry, looked up): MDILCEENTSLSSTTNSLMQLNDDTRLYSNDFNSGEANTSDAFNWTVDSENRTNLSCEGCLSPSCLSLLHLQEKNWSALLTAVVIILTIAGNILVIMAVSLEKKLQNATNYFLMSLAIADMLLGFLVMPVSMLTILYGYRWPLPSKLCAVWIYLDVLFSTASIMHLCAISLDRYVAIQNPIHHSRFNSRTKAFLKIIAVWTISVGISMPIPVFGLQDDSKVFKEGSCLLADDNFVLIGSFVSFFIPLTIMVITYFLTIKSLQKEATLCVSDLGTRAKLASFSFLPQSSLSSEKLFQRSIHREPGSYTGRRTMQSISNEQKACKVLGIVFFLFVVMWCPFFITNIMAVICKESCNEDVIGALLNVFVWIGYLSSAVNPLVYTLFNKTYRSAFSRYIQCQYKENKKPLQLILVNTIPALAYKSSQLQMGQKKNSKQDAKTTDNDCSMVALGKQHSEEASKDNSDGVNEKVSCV
Method in brief: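 CHO cells stably expressing human HTR2A were plated for 18 h at 37 C, then loaded with calcium dye for 1 h. Compounds were preincubated 5 min at room temperature before DOI (4 nM solution) was added. Kinetic fluorescence was read for 3 min.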

[9] = molecular target: 5-hydroxytryptamine receptor 2A (Homo sapiens) (UniProt P28223); experiment: 5-hydroxytryptamine receptor 2A (HTR2A) small molecule agonists, cell-based qHTS assay (AID 1963587); further: nearly all actives have a fitted effect of over 30% in size; further: potency means the concentration at half of the fitted maximal effect
Method in brief: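 HTR2A-CHO cells, plated 18 h at 37 C/5% CO2, dye-loaded 1 h at 37 C; compounds in DMSO added by pin tool (agonist mode). Intracellular calcium flux read as kinetic fluorescence on FDSS over 2 min at 1 s intervals.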

[10] = molecular target: Muscarinic acetylcholine receptor M1 (Homo sapiens) (UniProt P11229); experiment: Cholinergic receptor muscarinic 1 (CHRM1) small molecule antagonists, cell-based qHTS assay (AID 1963588); further: nearly all actives have a fitted effect of over 40% in size; further: potency means the concentration at half of the fitted maximal effect
Chain of Muscarinic acetylcholine receptor M1 (Homo sapiens) (P11229 whole entry, looked up): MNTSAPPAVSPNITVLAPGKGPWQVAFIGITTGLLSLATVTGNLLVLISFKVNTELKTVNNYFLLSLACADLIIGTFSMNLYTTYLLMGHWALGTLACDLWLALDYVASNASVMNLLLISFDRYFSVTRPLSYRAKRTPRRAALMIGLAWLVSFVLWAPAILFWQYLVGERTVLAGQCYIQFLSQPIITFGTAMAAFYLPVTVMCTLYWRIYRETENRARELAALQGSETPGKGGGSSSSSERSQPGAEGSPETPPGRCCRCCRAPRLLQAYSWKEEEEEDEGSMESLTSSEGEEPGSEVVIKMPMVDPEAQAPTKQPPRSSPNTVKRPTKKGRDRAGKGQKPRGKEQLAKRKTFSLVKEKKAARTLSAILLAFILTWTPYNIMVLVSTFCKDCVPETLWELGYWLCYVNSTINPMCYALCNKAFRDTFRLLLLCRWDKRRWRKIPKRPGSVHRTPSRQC
Method in brief: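 Compounds were tested at 15 concentrations in three independent runs. Dye-loaded CHRM1-CHO cells were exposed 5 min at room temperature before stimulation by acetylcholine added at 50nM. Intracellular calcium was read kinetically on FDSS for 3 min.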

[11] = molecular target: Muscarinic acetylcholine receptor M1 (Homo sapiens) (UniProt P11229); experiment: Cholinergic receptor muscarinic 1 (CHRM1) small molecule agonists, cell-based qHTS assay (AID 1963589); further: nearly all actives have a fitted effect of over 35% in size
Method in brief: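 Kinetic fluorescence (1 s intervals) of calcium-sensitive dye in human M1 CHO cells after compound addition; cells pre-incubated 18 h at 37 C/5% CO2 and dye-loaded 1 h.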

[12] = cAMP Responsive Elements (CRE) small molecule agonists, cell-based qHTS assay (AID 1963590); further: potency means the concentration at half of the fitted maximal effect
Method in brief: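 Test agents in DMSO were incubated 3 h at 37 C/5% CO2 with CRE-bla HEK 293T cells seeded 18 h earlier; LiveBLAzer B/G FRET substrate was added and read after 2 h at room temperature.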

[13] = cAMP Responsive Elements (CRE) small molecule antagonists, cell-based qHTS assay (AID 1963591; active means well fitted inhibition curve with a large enough effect in the signal ratio in the repeat runs, not every such curve was filed as active; the % refers to the signal ratio)
Method in brief: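 Reporter line CRE-bla HEK 293T in dialyzed-FBS DMEM; cells preincubated 18 h, treated 3 h with compound plus NKH477 (0.25 uM final); LiveBLAzer FRET, 2 h RT.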

[14] = molecular target: Beta-2 adrenergic receptor (Homo sapiens) (UniProt P07550); experiment: Adrenergic beta2 receptor (ADRB2) small molecule antagonists, cell-based qHTS assay (AID 1963592); further: series mostly up to about 92 µM; nearly all actives have a fitted effect of over 50% in size
Chain of Beta-2 adrenergic receptor (Homo sapiens) (P07550 whole entry, looked up): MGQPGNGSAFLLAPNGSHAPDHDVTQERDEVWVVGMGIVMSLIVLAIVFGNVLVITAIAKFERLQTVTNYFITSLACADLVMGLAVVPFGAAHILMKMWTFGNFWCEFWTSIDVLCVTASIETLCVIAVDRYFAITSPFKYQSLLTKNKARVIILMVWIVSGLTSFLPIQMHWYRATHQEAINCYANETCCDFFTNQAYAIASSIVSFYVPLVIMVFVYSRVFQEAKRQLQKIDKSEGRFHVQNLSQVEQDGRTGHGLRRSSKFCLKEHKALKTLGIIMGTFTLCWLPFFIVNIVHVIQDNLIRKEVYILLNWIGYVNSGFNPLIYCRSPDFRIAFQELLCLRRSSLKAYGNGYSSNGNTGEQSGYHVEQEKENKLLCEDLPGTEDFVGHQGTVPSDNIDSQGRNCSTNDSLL
Method in brief: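 Assay format: CHO-ADRB2 cells, 18-20hr seeding at 37C/5% CO2, then compound plus 1nM isoproterenol agonist mix for 0.5hr RT. Homogeneous time-resolved fluorescence cAMP detection after 1hr, expressed as 665/615 nm ratio.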

[15] = molecular target: Beta-2 adrenergic receptor (Homo sapiens) (UniProt P07550); experiment: Adrenergic beta2 receptor (ADRB2) small molecule agonists, cell-based qHTS assay (AID 1963593);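 further: CHO cells stably overexpressing human ADRB2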
Method in brief: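 CHO cells stably over-expressing ADRB2 were plated overnight at 37C, then dosed with compounds plus a stimulation mix containing 100uM IBMX and 25uM Ro-20-1724 for 0.5hr at room temperature. cAMP was measured by HTRF competition, 1hr.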

[16] = molecular target: D(2) dopamine receptor (Homo sapiens) (UniProt P14416); experiment: Dopamine D2 receptor (DRD2) small molecule agonists, cell-based qHTS assay (AID 1963594); further: nearly all actives have a fitted effect of over 35% in size
Chain of D(2) dopamine receptor (Homo sapiens) (P14416 whole entry, looked up): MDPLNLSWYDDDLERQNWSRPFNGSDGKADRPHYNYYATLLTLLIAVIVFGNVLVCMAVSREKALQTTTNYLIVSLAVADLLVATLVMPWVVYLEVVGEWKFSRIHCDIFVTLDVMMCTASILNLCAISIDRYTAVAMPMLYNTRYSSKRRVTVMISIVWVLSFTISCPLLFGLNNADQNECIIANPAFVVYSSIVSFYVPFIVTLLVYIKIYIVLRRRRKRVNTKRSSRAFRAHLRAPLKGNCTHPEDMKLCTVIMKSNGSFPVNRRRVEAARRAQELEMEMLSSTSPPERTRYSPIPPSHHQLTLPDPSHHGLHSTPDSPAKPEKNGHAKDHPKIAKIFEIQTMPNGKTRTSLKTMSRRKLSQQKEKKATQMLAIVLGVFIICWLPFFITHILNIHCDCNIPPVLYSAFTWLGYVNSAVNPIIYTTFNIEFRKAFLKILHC
Method in brief: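 HEK293 cells stably expressing DRD2 were cultured 24 h at 37 C, then given Ro20-1724 (0.1 mM final) and compounds for 10 min at room temperature. NKH477 (200nM) was then added for 30 min. cAMP was read by HTRF.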

[17] = molecular target: D(2) dopamine receptor (Homo sapiens) (UniProt P14416); experiment: Dopamine D2 receptor (DRD2) small molecule antagonists, cell-based qHTS assay (AID 1963595; active means well fitted inhibition curve with a large enough effect in the signal ratio in the repeat runs, with a control signal flat; the % refers to the signal ratio)
Method in brief: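 In this cell-based antagonist screen, compounds act for 10 min at room temperature before a 30 min challenge with 12 nM quinpirole and 200 nM NKH477. cAMP is quantified by HTRF competition in DRD2-HEK293 cells containing 0.1 mM Ro20-1724.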

[18] = p53 small molecule agonists, cell-based qHTS assay with rat liver microsomes: qHTS cell viability counter screen (AID 1963580); further: nearly all actives have a fitted effect of over 45% in size
Method in brief: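 Counter screen for cytotoxicity under metabolic activation: rat liver microsomes and NADPH, 0.5 mg/mL final each, added with compounds to p53RE-bla HCT-116 cells; 16 h at 37 C, then ATP luminescence read.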

[19] = p53 small molecule agonists, cell-based qHTS assay: qHTS cell viability counter screen (AID 1963581); further: nearly all actives have a fitted effect of over 45% in size
Method in brief: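 qHTS counter screen: 16 h compound exposure at 37 C of p53RE-bla HCT-116 cells (4,000 per well, seeded 5 h prior), cell viability by ATP luminescence.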

[20] = p53 small molecule agonists, cell-based qHTS assay with rat liver microsomes (AID 1963578)
Method in brief: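 Metabolic activation is supplied by rat liver microsomes with NADPH (each 0.5 mg/mL final). p53RE-bla cells incubate with compound 16 h at 37 C; reporter activity is measured by LiveBLAzer fluorescence.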

Row | Compound | Potency [1] | Potency [2] | Potency [3] | Potency [4] | Potency [5] | Potency [6] | Potency [7] | Potency [8] | Potency [9] | Potency [10] | Potency [11] | Potency [12] | Potency [13] | Potency [14] | Potency [15] | Potency [16] | Potency [17] | Potency [18] | Potency [19] | Potency [20]
1 | COc1ccc(NC(=O)CC(C)=O)cc1 | inactive | inactive | inactive | inactive | inactive | inactive | inactive | inactive | inactive | inactive | inactive | inactive | inactive | inactive | inactive | inactive | inactive |  |  | 
2 | Cc1c2ccccc2c(C)c2c1ccc1ccccc12 | 13.5 µM (active) and 9.69 µM (active) | inactive | inactive | inactive | inactive | inactive |  | inactive | 10.9 µM (active) and inactive | inactive | inactive |  |  | inactive |  | inactive | inactive | inactive | inactive | 
3 | COC(=O)C1=C(C)NC(C)=C(C(=O)O[C@@H]2CCCN(Cc3ccccc3)C2)[C@@H]1c1cccc([N+](=O)[O-])c1 | inactive | inactive | inactive | inactive |  | inactive | inactive | inactive |  | inactive | inactive | inactive | inactive | inactive | inactive | inactive | inactive | inactive | inactive | inactive
4 | CC1CCCNC1 (stereo not drawn) | 67.1 µM (active) | inactive | inactive | inactive | inactive |  | inactive | inactive | inactive | inactive | inactive | inactive | inactive |  | inactive | inactive |  |  | inactive | 
5 | CCCCCCCC/C=C\CCCCCCCC(=O)NCc1ccc(O)c(OC)c1 | inactive | inactive | inactive | inactive | inactive | inactive | inactive | inactive | inactive |  | inactive |  | inactive | inactive |  | inactive | inactive | inactive | inactive | 
6 | OC(CCN1CCCCC1)(c1ccccc1)C1CC2C=CC1C2 (stereo not drawn) | inactive | inactive | inactive | inactive |  | inactive | inactive | inactive |  | 0.0013 µM (active) |  |  |  | inactive | inactive | inactive | inactive | inactive | inactive | inactive
7 | C=CC(=O)Nc1cc2c(Nc3ccc(F)c(Cl)c3)ncnc2cc1OCCCN1CCOCC1 | inactive | inactive | inactive | inactive |  | inactive | inactive |  |  | inactive | inactive |  |  | inactive |  |  | inactive | inactive | inactive | inactive
8 | C=C1CC[C@H](O)CC1=C/C=C1\CCC[C@]2(C)[C@@H]([C@H](C)/C=C/[C@H](C)C(C)C)CC[C@@H]12 | 21.5 µM (active) and 61.1 µM (active) | inactive | inactive | inactive | inactive | inactive |  |  |  |  |  |  |  | inactive |  | inactive | inactive | inactive | inactive | 
9 | Cc1ccc(N/N=c2\c(=O)cc/c(=N\Nc3ccc(S(=O)(=O)O)cc3)c2=O)c(C)c1 | inactive | inactive | inactive | inactive | inactive | inactive | inactive | inactive | inactive | inactive | inactive | inactive | inactive | inactive |  | inactive | inactive | inactive | inactive | 
10 | C=CC(=C)CCC=C(C)C | 68.6 µM (active) | inactive | inactive | inactive |  | inactive | inactive | inactive | inactive | inactive | inactive | inactive | inactive | inactive | inactive | inactive | inactive | inactive | inactive | inactive
11 | CCc1cc2cc(OC)c(OC)cc2c(Cc2ccccc2)n1 | inactive | inactive | inactive | inactive | inactive |  | inactive |  |  | inactive | inactive | 11.9 µM (active) | inactive | inactive | inactive |  | inactive | inactive |  | 
12 | CCCCCOc1ccccc1/C(=C\SC)n1ccnc1 | 5.96 µM (active) | inactive | inactive | inactive | inactive |  | inactive | inactive |  | inactive | inactive |  |  | inactive |  | inactive | inactive | inactive |  | 
13 | CCCCCCCCCCCC(=O)OCC | inactive | inactive | inactive | inactive |  | inactive | inactive | inactive | inactive | inactive | inactive | inactive | inactive |  | inactive | inactive | inactive | inactive | inactive | inactive
14 | COc1cc(NC(C)CCCN)c2ncccc2c1 (stereo not drawn) | 11.9 µM (active) | inactive | inactive | inactive | inactive | inactive | inactive |  |  |  |  | inactive | inactive | inactive |  |  | inactive | inactive | inactive | 
15 | CCNC(=O)/C=C/c1cccc(Br)c1 | inactive | inactive | inactive | inactive |  | inactive | inactive |  | inactive | inactive | inactive | inactive | inactive | inactive | inactive | inactive | inactive | inactive | inactive | inactive
